The whole screen tested about 5,500 compounds, of which about 2,000 (36%) were called active. Another 18% or so got no clear call; they are omitted. Rule as the data show it: active = normalized growth mostly below about 0.91 (no sharp cut-off); inconclusive = no clear call, values can overlap the other calls; inactive = mostly above about 0.92. The list shows a part of the results.
Assay: chemical genetic growth profiling, strain panel (AID 1159580);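 also: tested at 20 µM; growth read once vehicle control cultures reached saturation at 30 °C; 1 = growth at the plate median or of vehicle wells; lower values mean less growth of the strain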
Conditions: growth OD

Measured: normalized growth

CCn1nc(C)cc1C(=O)O
active: S. cerevisiae deletion strains, locus YLR085C, strain ARP6, active compounds read low 1.3 [resistant]
inactive: S. cerevisiae deletion strains, locus YAL013W, strain DEP1, active compounds read low 0.992 | S. cerevisiae deletion strains, locus YBR229C, strain ROT2, active compounds read low 1.01 | S. cerevisiae deletion strains, locus YDL101C, strain DUN1, active compounds read low 1.03 | S. cerevisiae deletion strains, locus YDR150W, strain NUM1, active compounds read low 0.914 | S. cerevisiae deletion strains, locus YEL061C, strain CIN8, active compounds read low 1.03 | S. cerevisiae deletion strains, locus YGR078C, strain PAC10, active compounds read low 1.02 | S. cerevisiae deletion strains, locus YHR030C, strain SLT2, active compounds read low 1.07 | S. cerevisiae deletion strains, locus YHR087W, strain rtc3, active compounds read low 1.01 | S. cerevisiae deletion strains, locus YJL187C, strain SWE1, active compounds read low 1.02 | S. cerevisiae deletion strains, locus YJR043C, strain POL32, active compounds read low 0.962 | S. cerevisiae deletion strains, locus YJR075W, strain HOC1, active compounds read low 1.02 | S. cerevisiae deletion strains, locus YKL190W, strain CNB1, active compounds read low 1.02 | S. cerevisiae deletion strains, locus YLR039C, strain RIC1, active compounds read low 1.1 | S. cerevisiae deletion strains, locus YLR058C, strain SHM2 (second series), active compounds read low 1.02 | S. cerevisiae deletion strains, locus YLR262C, strain YPT6, active compounds read low 1.07 | S. cerevisiae deletion strains, locus YML094W, strain GIM5, active compounds read low 1.02 | S. cerevisiae deletion strains, locus YMR219W, strain ESC1, active compounds read low 1.01 | S. cerevisiae deletion strains, locus YMR263W, strain SAP30, active compounds read low 0.987 | S. cerevisiae deletion strains, locus YMR307W, strain GAS1, active compounds read low 1.24 | S. cerevisiae deletion strains, locus YNL153C, strain GIM3, active compounds read low 1 | S. cerevisiae deletion strains, locus YNL298W, strain CLA4 (second series), active compounds read low 1.04 | S. cerevisiae deletion strains, locus YNL322C, strain KRE1, active compounds read low 0.999 | S. cerevisiae deletion strains, locus YNR030W, strain Alg12, active compounds read low 1.02 | S. cerevisiae deletion strains, locus YPL055C, strain LGE1, active compounds read low 0.931 | S. cerevisiae deletion strains, locus YPL241C, strain CIN2, active compounds read low 1.03 | S. cerevisiae deletion strains, locus YPR135W, strain CTF4, active compounds read low 0.994 | S. cerevisiae strains, strain wild type, active compounds read low 1.02
